Assay results from the supplement of paper PMC10338343.
± gives the standard deviation.

The sequences below were run on MILI (PIWIL2) piRISC loaded with L1MC piRNA (26 nt) (assay: pre-steady-state target cleavage rate (min^-1); guide: L1MC piRNA 5'p-UAACUAAAUACUAUGCAAGCUGUAGG; MIWI and MILI are mouse PIWI proteins and EfPiwi is from a freshwater sponge; tags in brackets are library labels; higher = faster piRNA-guided slicing of the target). Details: auxiliary factor: 500 nM mouse GTSF1.
Protocol: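 Cleave-'n-Seq: a library of target RNAs (target site embedded in constant flanks, ACAGCATTCCGCGTTAGTGATATCCG... 5' flank; DNA-blocked outside the site) at 0.1 nM was incubated with 1 nM active mouse MILI or MIWI piRISC (synthetic 5'-monophosphorylated piRNA guide) with or without 500 nM mouse GTSF1 at 33 °C for 1 min to 16 h. Uncleaved targets were sequenced and normalised to non-target controls, and the pooled three trials were fitted to a burst-and-steady-state model to give the pre-steady-state cleavage rate (min^-1; k3 is constrained to at most 1e-4). Sequence is the target site only; target names encode pairing extent (gX:gY) and contiguous / 1-mismatch / 2-mismatch / bulge geometry. Fits with R² ≤ 0 are excluded.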

Row | Sequence | pre-steady-state target cleavage rate
1 | UCCUGGUACAGCAAGCAUAGUAUUUAGUUA | 0.232 ± 0.018
2 | UCCUGGAUCAGGAUGCAUAGUAUUUACAAA | 0.0127 ± 0.0048
3 | UCCUGGAUCACCUUGCAUUGUAUUUAGUUA | 0.094 ± 0.015
4 | UCCUCCUACAGCUUGCAUAGUAUUUAGUUG [g2:g26:cont:t1G] | 0.158 ± 0.016
5 | UCCUGGAUGUCCUUGCAUAGUAUAUUAGUUA | 0.188 ± 0.034
6 | UCCUGGAUGAGGUUGCAUAGUAUUAAGUUA | 0.0422 ± 0.018
7 | UCCUGGUACAGCUAGCAUAGUAAUUAGUUA | 0.236 ± 0.041
8 | UCCUGGUACAGUUUGCAUAGUAUUUAGUUA | 0.254 ± 0.02
9 | UCCUGGAUGAGCUUGCAUAGUGAUUUAGUUA | 0.00836 ± 0.0043
10 | UCCUCCUACACGAUGCAUAGUAUUUAGAAA | 0.102 ± 0.021
11 | UCCUGCUACAGGAAGCAUAGUAUUUACAAA | 0.0258 ± 0.008
12 | UCCUGGAUGAGCUUGCAUUGUAUUUAGAAA | 0.0178 ± 0.0069
13 | UCCUGGAUGUCGUUGCAUAGUAUAUAGUUA | 0.155 ± 0.028
14 | UCCUCCUACAGCUUGGAUAGUAUUUUGUUA | 0.164 ± 0.028
15 | UCCUGGUACAGCUUGCUUAGUAUUUAGUAA | 0.244 ± 0.03
16 | UCCUGGUACAGCUAGCAUAGUAUUAAGUUA | 0.198 ± 0.032
17 | UCCUGGAUGUCCUUAGCAUAGUAUUUAGUUA | 0.0724 ± 0.016
18 | UCCUGGAACAGCCUGCAUAGUAUUUAGUUA | 0.247 ± 0.012
19 | UCCUGGAUGUCCUUGCAUAGUAUAAAGUAA | 0.0169 ± 0.0066
20 | UCCUGGUACAGCUUGGUUAGUAUUUAGUAA | 0.159 ± 0.038
21 | UCCUGGUACAGCUUGCAUAGUAAUUUAGUUA | 0.186 ± 0.025
22 | UCCUGGAUGUGCUUUCAUAGUAUUUAGUUA | 0.126 ± 0.018
23 | UCCUGGAUCAGCUUGCAUAGUAUUUUCAUA | 0.0451 ± 0.011

Same assay, conditions: auxiliary factor: none (no GTSF1)

Row | Sequence | pre-steady-state target cleavage rate
24 | UCCUGGUACAGCAAGCAUAGUAUUUAGUUA | 0.00852 ± 0.0027
25 | UCCUGGAUCACCUUGCAUUGUAUUUAGUUA | 0.00486 ± 0.0032
26 | UCCUCCUACAGCUUGCAUAGUAUUUAGUUG [g2:g26:cont:t1G] | 0.0087 ± 0.0025
27 | UCCUGGAUGUCCUUGCAUAGUAUAUUAGUUA | 0.00666 ± 0.0032
28 | UCCUGGAUGAGGUUGCAUAGUAUUAAGUUA | 0.00493 ± 0.0031
29 | UCCUGGUACAGCUAGCAUAGUAAUUAGUUA | 0.00483 ± 0.0027
30 | UCCUGGUACAGUUUGCAUAGUAUUUAGUUA | 0.0161 ± 0.005
31 | UCCUGGAUGAGCUUGCAUAGUGAUUUAGUUA | 0.00434 ± 0.0027
32 | UCCUGGAUGUCGUUGCAUAGUAUAUAGUUA | 0.00761 ± 0.0026
33 | UCCUCCUACAGCUUGGAUAGUAUUUUGUUA | 0.00424 ± 0.0026
34 | UCCUGGUACAGCUUGCUUAGUAUUUAGUAA | 0.00308 ± 0.0025
35 | UCCUGGUACAGCUAGCAUAGUAUUAAGUUA | 0.00537 ± 0.0026
36 | UCCUGGAUGUCCUUAGCAUAGUAUUUAGUUA | 0.00307 ± 0.0025
37 | UCCUGGAACAGCCUGCAUAGUAUUUAGUUA | 0.00896 ± 0.0029
38 | UCCUGGUACAGCUUGGUUAGUAUUUAGUAA | 0.01 ± 0.0031
39 | UCCUGGUACAGCUUGCAUAGUAAUUUAGUUA | 0.0129 ± 0.0045
40 | UCCUGGAUGUGCUUUCAUAGUAUUUAGUUA | 0.00919 ± 0.0024
